Assay results reported in the supplement of paper PMC3334620.
In all, about 33,000 sequences were measured (“E-score (-0.5 to 0.5)”: median about -0.035, highest 2% from about 0.35 on). The entries come from a sample that favours the highest values as a whole.

These sequences were tested against T1, Pdr3 (UniProt P33200) (assay: PBM E-score (8-mer binding enrichment) (E-score (-0.5 to 0.5)); higher = stronger / more preferred TF binding). Settings: protein concentration: 200 nM; construct: GST-full length.
T1 sequence: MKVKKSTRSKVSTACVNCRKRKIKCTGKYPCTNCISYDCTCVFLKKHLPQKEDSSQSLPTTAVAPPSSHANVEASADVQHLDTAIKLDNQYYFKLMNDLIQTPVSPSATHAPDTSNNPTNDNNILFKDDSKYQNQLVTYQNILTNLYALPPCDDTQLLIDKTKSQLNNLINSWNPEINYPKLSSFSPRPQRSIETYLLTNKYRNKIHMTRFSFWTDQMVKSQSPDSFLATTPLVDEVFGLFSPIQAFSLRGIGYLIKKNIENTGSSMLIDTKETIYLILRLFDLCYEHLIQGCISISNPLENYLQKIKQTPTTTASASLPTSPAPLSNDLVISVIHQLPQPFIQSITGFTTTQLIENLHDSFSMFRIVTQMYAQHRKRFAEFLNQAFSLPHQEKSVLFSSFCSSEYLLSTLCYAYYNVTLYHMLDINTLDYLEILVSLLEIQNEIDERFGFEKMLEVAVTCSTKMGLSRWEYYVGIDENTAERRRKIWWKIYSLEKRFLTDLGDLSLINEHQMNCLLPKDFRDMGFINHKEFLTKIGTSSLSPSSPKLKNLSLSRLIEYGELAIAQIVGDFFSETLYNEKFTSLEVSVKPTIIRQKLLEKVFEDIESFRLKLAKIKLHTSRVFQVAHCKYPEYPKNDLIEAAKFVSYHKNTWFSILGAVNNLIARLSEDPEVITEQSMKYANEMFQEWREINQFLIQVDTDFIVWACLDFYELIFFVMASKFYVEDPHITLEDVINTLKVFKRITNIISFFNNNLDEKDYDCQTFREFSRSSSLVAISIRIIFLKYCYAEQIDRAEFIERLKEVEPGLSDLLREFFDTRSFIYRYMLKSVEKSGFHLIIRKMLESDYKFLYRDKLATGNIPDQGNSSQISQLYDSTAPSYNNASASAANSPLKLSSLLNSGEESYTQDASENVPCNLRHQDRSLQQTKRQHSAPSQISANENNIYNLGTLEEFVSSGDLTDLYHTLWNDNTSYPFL
Summary of the method: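 Yeast transcription factors carrying a GST tag, as full-length proteins or DNA-binding domains, were produced by PURExpress in vitro transcription/translation. About 100-200 nM protein was applied to universal all-10-mer Agilent arrays, double-stranded by primer extension on fresh or once-stripped slides. Bound protein was detected with fluorescent anti-GST, and scans were normalised with masliner. The Universal PBM Analysis Suite gave each ungapped eight-base word, pooled with its reverse complement, an E-score, a modified Wilcoxon-Mann-Whitney statistic.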

Sequence	PBM E-score
CCAACTGC	0.0661
TCCGGGCA	0.346
GTAAAAAC	-0.132
AGAGGGCG	0.126
CCTTCCGC	0.38
GTCGGCGA	-0.0361
AGAGTATA	-0.259
GGCCCGGA	0.336
CCTCGGAA	0.442
ACTCCGAG	0.28
AACGGCTC	0.0795
CATGGAAC	-0.0483
ATAACGGC	0.135
CGCCACAA	-0.0528
CATCTACC	0.0434
CCGGTTCC	0.426
GCCCGGGA	0.393
CGAACTTA	0.0051
AGGAATCC	0.0872
CCGGGGGA	0.311
TCGGGTAA	0.0953
ATCCGCCC	0.251
AGGGAAAG	-0.106
AAGGCATC	-0.216
GGCTCGGA	0.338

Sequence	PBM E-score
AGTGCCTC	-0.229
CGTCCGTC	-0.0265
CAGCCGAA	0.0741
GTCCGCAA	0.259
CATGCCGG	0.36
ATCCGGAC	0.355
CGGGAATC	0.334
GTATCTGA	-0.146
CGGATTCA	0.179
CCCGCGAA	0.206
AACTGTAG	-0.124
ACTTCCGC	0.385
GATCGGTA	0.146
AGTGCGGG	0.185
CCCGGGCC	0.397
TAGCCGCA	-0.0883
GCCGACGC	0.178
AATCCGGG	0.354
CCGGGCAC	0.364
TGGAACAA	-0.0164
AAGGAACT	0.0764
ATCACCCC	0.0523
TGGAATAA	-0.00691
GCCGGACC	0.303
ACTACGCA	-0.236

Sequence	PBM E-score
ATTGGCGA	-0.2
AAGTTCCC	0.14
ACCCGGAT	0.31
ATTACGGG	-0.0819
TCGCGAAA	0.131
GGGCGTAC	-0.00965
ACTCCCCG	0.306
CTAGGTTC	0.154
ACATCCGG	0.378
CGGATCAA	0.356
CGGAAACA	0.451
CACAGAAA	0.0151
CCCGCGCA	0.288
CCTCAACC	-0.118
GAGTTGGC	0.115
CGACCGGC	0.161
CCACGGGA	0.325
CCCGGGTA	0.438
TATGGCGA	-0.0751
ATCCCGTA	0.242
AATCCCGA	0.358
ATCCGTGG	0.428
AGAATGCG	0.0628
ATTCCGAG	0.449
GGATCGGA	0.359

Sequence	PBM E-score
AGACAGTC	-0.0923
CTCAAAAA	-0.0515
ACCGCGGC	0.399
CGATCCCG	0.361
CGGGATGC	0.311
AGTTGCAC	-0.136
TCGGATCA	0.303
TAGGCTAA	-0.288
CACCGGAC	0.341
AACCGCCA	-0.0357
CGCCTCCG	0.295
CGTGGAAG	0.208
CATGAAGC	0.058
CAGGATCG	0.0205
CCGCGGTC	0.432
GGAAGCCA	0.0692
GGAAGACC	0.202
ACGGACGG	0.245
AAAGGGAT	-0.154
AGGTTAGA	-0.00179
CAACGGAA	0.47
CAAATGGC	-0.156
TGGGAACA	0.0839
GCGCCGCA	0.151
CCGACGGA	0.413

Sequence	PBM E-score
CCCGACCA	0.155
AGGAAGAA	-0.186
ACGGGGCG	0.183
CATCCGAA	0.282
AGGCCTTA	-0.254
CGCTAAAA	0.00276
TTCAGAAA	-0.195
CGCAAGAG	0.0334
TCCGGGAA	0.386
ACTTCCAC	0.0382
CTACCGGA	0.335
CTCCGTAC	0.162
AGTCCGCC	0.324
GGACCGCA	0.243
AAAAATGG	0.0817
CGAGCGGA	0.359
GTTCCGTA	0.471
AAGGGCAC	-0.157
CACCCGGC	0.234
GCAAGATA	-0.00203
ACAGTATC	-0.21
GAGCCGGC	0.324
GATCCCAA	0.0388
GACCCGAC	0.21
TCCCGTAA	0.0877

Sequence	PBM E-score
CCCCCGGA	0.311
AGTTCCGA	0.456
TCGCCACA	-0.00326
AGTGTTCC	0.301
AACAACAC	0.0662
CCGAAAGC	0.136
CAGACGAA	0.199
GTTCCCCA	-0.173
CTTGTTCC	0.207
CCGGATAA	0.396
AACGGAGA	0.243
CTACCGGC	-0.0343
AGGAAGCA	-0.16
ATCCCGGA	0.417
AACGGAAT	0.468
AGTTCCAC	-0.00065
CCCGAATA	0.14
ACTCCGAC	0.255
ACAAGCCC	-0.157
ATGGAAGG	-0.197
AACGCGGG	0.332
CCCGGATC	0.419
AGCTGGAG	-0.163
CGGGAAGC	0.282
AGTCTTAG	-0.224

Sequence	PBM E-score
CATTCCGA	0.421
ACGGATAT	0.305
AGGAACTA	0.0717
AGGTTTTG	-0.197
CATCCCAG	-0.106
GACATCTA	-0.0109
CGGAATAA	0.422
GGCAAACC	-0.147
CCGGGAAA	0.344
AGATCCCC	0.015
CAGGGACA	0.0593
TGGATAAA	0.103
CGCGGACC	0.437
GGGACGGA	0.33
TAGCGGCA	0.107
GTTACCCA	-0.159
ACCCAGTC	-0.0225
ACATCCCG	0.415
TCGCTAGA	-0.125
CCGAACAG	0.0662
AAGGGATT	-0.172
CATTCGGC	0.145
AATACGGA	0.351
TCTCGGAA	0.444
AAATTCCG	0.418
